Bioassay records as filed in PubChem.
GPR151 ag = human GPR151 activation | PathHunter beta-arrestin GPR151 cells, luminescence | activation, % at 11.2 µM | actives 1% (n = 650,000); in the data active = activation above about 4.9%;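 also: 0% = median of compound wells and 100% = cells with positive control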
Target sequence (Q8TDV0 whole entry, looked up): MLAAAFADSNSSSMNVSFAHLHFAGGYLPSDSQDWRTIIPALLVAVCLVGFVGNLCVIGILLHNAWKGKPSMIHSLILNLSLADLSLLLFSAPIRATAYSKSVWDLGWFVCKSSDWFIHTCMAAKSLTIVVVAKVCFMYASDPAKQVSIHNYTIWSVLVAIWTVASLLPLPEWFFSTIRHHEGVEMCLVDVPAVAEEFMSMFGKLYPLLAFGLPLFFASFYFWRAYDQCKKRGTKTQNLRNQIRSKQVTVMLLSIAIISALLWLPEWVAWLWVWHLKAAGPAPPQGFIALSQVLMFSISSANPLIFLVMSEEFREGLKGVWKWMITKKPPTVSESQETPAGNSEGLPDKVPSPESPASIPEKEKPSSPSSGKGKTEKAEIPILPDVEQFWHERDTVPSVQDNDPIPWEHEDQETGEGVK
FBW7 activator = human FBW7 E3 ligase activation, primary screen; actives 0.13% (n = 650,000); AID 1259310; AlphaScreen FBW7–phospho-cyclin E peptide binding, activator screen; normalized activity (activation), % at 26.1 µM; Q969H0; in the data active = normalized activity above about 1.9%;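 also: purified mutant Fbw7 with reduced substrate affinity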
MITF inh = human MITF inhibition, primary screen | O75030 | AlphaScreen MITF homodimerization, bead proximity signal | inhibition, % at 2.6 µM | actives 0.91% (n = 650,000) | AID 1259374; in the data active = inhibition above about 50%;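 also: 0% = vehicle wells with protein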
TEAD-YAP inh = TEAD-YAP interaction inhibition | inhibition, % at 9.12 µM | actives 1.4% (n = 640,000) | HEK-TIYL cells, TEAD-Gal4/YAP UAS-luciferase luminescence | AID 1259422; in the data active = inhibition above about 32%;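 also: 0% = median of test compound wells and 100% = reference inhibitor wells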
Active calls of the source: *. Only some compounds are listed: those with a hit (about 3.5% of all), similar ones and a draw of the others.

SMILES	GPR151 ag	FBW7 activator	MITF inh	TEAD-YAP inh
Cc1cncc2cccc(NC3CCCNC3)c12 (stereo not drawn)	1	0	-2	94*
COc1cc(/C=C/c2nc3ccc([N+](=O)[O-])cc3s2)ccc1OCC#N	1	0	-1	-5
CC(=O)N1CCc2cc(C(=O)CN3CCN(c4ccc(F)cc4)CC3)ccc21	0	0	2	-2
CC1=C(C(=O)NCc2ccccc2)SCCO1	0	0	4	-16
CCC(O)C1CCN(C(=O)c2cc(COc3ccc4ncccc4c3)on2)CC1 (stereo not drawn)	1	0	-2	50*
COc1ccccc1C(=O)N1CCN(c2ccccc2OC)CC1	2	0	-8	8
Cc1cc(C(=O)COC(=O)c2cccc(S(=O)(=O)N(C)C)c2)c(C)n1CC1CCCO1 (stereo not drawn)	-1	0	22	-23
N#Cc1cc2cc3c(cc2nc1NCCCNC(=O)Cc1ccccc1)OCO3	-1	0	10	34*
COc1ccc2nc(NC(=O)c3cccs3)sc2c1	-8	0	-4	44*
Oc1c(CN2CCCCC2)ccc2cccnc12	-2	0	105*	46*
Cc1ccc(S(=O)(=O)NCc2ccncc2)cc1	0	0	1	41*
O=C(N/N=C/c1ccc(O)c(O)c1)N/N=C/c1ccc(O)c(O)c1	0	0	95*	-3
CCN1/C(=C\C(C)=O)Sc2ccc3ccccc3c21	-1	0	11	-1
Cc1cccc(-c2nnc(SCC(=O)Nc3cc(Cl)ccc3O)o2)c1	-4	0	17	-39
O=C(c1ccc(N2CC3CC(C2)c2cccc(=O)n2C3)c([N+](=O)[O-])c1)N1CCN(c2ccccc2)CC1 (stereo not drawn)	-2	0	-4	-5
N/C(=N\OC(=O)c1ccc(F)cc1)c1ccc(Cl)cc1	0	0	1	-16
CC(C)n1cnc2c(Nc3ccc4c(c3)OCO4)nc(Nc3cnccn3)nc21	0	12*	-2	-5
COc1cc(Nc2nc(NC3CC3)c3ncn(Cc4ccc(C(F)(F)F)cc4)c3n2)cc(OC)c1OC	-1	0	21	47*
CCN(CC)Cc1c(C(=O)N/N=C/c2cccc(OC)c2O)nnn1-c1nonc1N	-1	0	60*	14
Cc1c(C(=O)OCCOc2ccccc2)[nH]c2c1C(=O)CCC2	0	0	-6	43*
COc1cc(Br)cc(/C=N/NC(=O)c2cccc(Br)c2)c1O	-1	0	-13	35*
OCCN(CCO)CC(O)COc1ccc(C23CC4CC(CC(C4)C2)C3)cc1 (stereo not drawn)	0	0	4	56*
CCOC(=O)C1CCN(c2nc(-c3ccncc3)nc3cnccc23)CC1	4	0	-4	33*
COc1ccc(NC(=O)/C(=C/c2cccc([N+](=O)[O-])c2)NC(=O)c2cccs2)cc1Cl	0	0	-74	-10
CCn1c(N2CCC(C(=O)NC3CCN(Cc4ccccc4)CC3)CC2)nc2ccccc21	0	0	9	39*
SMILES	GPR151 ag	FBW7 activator	MITF inh	TEAD-YAP inh
COc1ccc(C2NC(C(=O)O)C3C(=O)N(c4ccc(F)cc4)C(=O)C23)c(OC)c1OC (stereo not drawn)	1	0	8	0
Cc1[nH]nc2c1C(c1cc(Br)c(C)s1)C(C#N)=C(N)O2 (stereo not drawn)	-2	0	8	33*
CC(C)N(CCNc1nc(NC2CCC(O)CC2)nc2c1ncn2-c1ccsc1)C(C)C (stereo not drawn)	-1	0	0	74*
O=C(CNC1CC1)Nc1ccc(CN2CCCCC2)cc1	0	0	18	-3
COc1cc([N+](=O)[O-])c2ncccc2c1	-1	-2	70*	16
O=C1CC(=O)N(Cc2ccco2)C(=O)N1	1	0	33	5
Clc1c(CSc2nc3ccccc3o2)nc2ncccn12	0	0	8	-28
Cc1cccc(C)c1-n1c(N)c(C(=O)Nc2ccc(Br)cc2)sc1=S	1	0	9	3
O=C(NCCc1csc2nc(-c3ccc(F)cc3)nn12)c1cccs1	-1	0	-4	2
Cc1ccc(-n2nc3c(c2NC(=O)c2cc([N+](=O)[O-])ccc2Cl)CSC3)cc1	-1	0	5	63*
COc1ccc2nc(NC(=O)c3ccccc3)sc2c1	-7	0	-22	43*
O=C(O)C1Nc2ccc([N+](=O)[O-])cc2C2C=CCC12 (stereo not drawn)	-1	0	85*	2
COc1ccc(S(=O)(=O)Oc2ccc(C=C3C(=O)NC(=S)NC3=O)cc2OC)cc1	0	0	-6	54*
CCNc1nc(NCC)n2c(SCC(=O)Nc3cccc(Cl)c3C)nnc2n1	1	0	76*	4
CCCCC(=O)Nc1ccc(-c2nc3cccnc3s2)cc1	-2	0	4	7
Cc1ccc(C(O)CNC(=O)c2cccc(Cl)c2)o1 (stereo not drawn)	-1	0	-6	-10
O=C(Cc1csc(N2CCOCC2)n1)N/N=C/c1ccc(O)c(O)c1O	0	-1	66*	4
Cc1ccc(C(=O)Nc2cccc(OC(=O)c3cc(S(=O)(=O)N4CCOCC4)ccc3Cl)c2)cc1	-6	0	1	83*
C=C1c2ccccc2NC(=O)N1c1ccc(Cl)c(Cl)c1	0	0	5	4
O=C1CCCN1CCCNc1nc(Nc2ccccc2)nc2c1ncn2-c1ccccc1	-1	0	6	39*
CCCNc1nc(SC)nc2c1cnn2CCNC(=O)c1ccc(OC)cc1OC	1	0	2	36*
CS(=O)(=O)N1CCC(Oc2cccc(C(=O)NCC3CCOCC3)c2)CC1	0	0	11	4
COc1cccc(C(=O)/C=C/Nc2ccc(F)cc2F)c1	-4	0	9	71*
COC(=O)Nc1c(SCc2ccccc2)cc([N+](=O)[O-])cc1[N+](=O)[O-]	2	0	29	3
COc1cccc(S(=O)(=O)N2CCC(c3nc(-c4ccccc4)no3)CC2)c1	0	0	2	2
Oc1c(C=NC2CCCCCC2)sc2ccccc12	-2	-1	19	38*
